Compounds without any hit were thinned out: in the full panel of roughly 83,000, 20% have a hit.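 Activity criterion: percent growth below 10, measured after cells in 96-well plates were exposed to a single compound concentration for 48 hours.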 The source made the active and inactive calls.
Columns and labels:
Assay in all cases: NCI-60 one-dose screen, 48 h (100 = growth as untreated, 0 = no growth, -100 = all killed)
Conditions in all cases: 10 µM unless noted
SR leukemia = system: SR leukemia
RPMI-8226 leukemia = system: RPMI-8226 leukemia
OVCAR-8 ovarian = system: OVCAR-8 ovarian
OVCAR-5 ovarian = system: OVCAR-5 ovarian
OVCAR-4 ovarian = system: OVCAR-4 ovarian
SK-OV-3 ovarian = system: SK-OV-3 ovarian
IGROV1 ovarian = system: IGROV1 ovarian
OVCAR-3 ovarian = system: OVCAR-3 ovarian
HS 578T breast = system: HS 578T breast
NCI/ADR-RES ovarian = system: NCI/ADR-RES ovarian

Measured: growth

Cc1ccc(S(=O)(=O)Nn2c3c(cc(-c4nc5ccccc5s4)c2=O)CCCCCC3)cc1
inactive: SR leukemia 97.8% | RPMI-8226 leukemia 97.8% | OVCAR-8 ovarian 92.3% | OVCAR-5 ovarian 105% | OVCAR-4 ovarian 98.5% | SK-OV-3 ovarian 104% | IGROV1 ovarian 95.3% | OVCAR-3 ovarian 102% | HS 578T breast 91.7% | NCI/ADR-RES ovarian 95.8%

CCN(Cc1ccccc1)c1ccc(C=O)cc1
inactive: SR leukemia 90.3% | RPMI-8226 leukemia 90.4% | OVCAR-8 ovarian 97.8% | OVCAR-5 ovarian 93.1% | OVCAR-4 ovarian 85.8% | SK-OV-3 ovarian 103% | IGROV1 ovarian 96.1% | OVCAR-3 ovarian 97.9% | HS 578T breast 120% | NCI/ADR-RES ovarian 101%

CN1CCN(c2ccc(NC3=C(Cl)C(=O)c4ncccc4C3=O)cc2C(F)(F)F)CC1
active: SR leukemia 9.03% | RPMI-8226 leukemia -4.52% | OVCAR-4 ovarian -96.8% | IGROV1 ovarian -37.6% | OVCAR-3 ovarian -82.9%
inactive: OVCAR-8 ovarian 30.4% | OVCAR-5 ovarian 100% | SK-OV-3 ovarian 84.9% | HS 578T breast 92.9% | NCI/ADR-RES ovarian 81.9%

C[C@H]1[C@H](C)CC[C@]2(C(=O)NCC#CCN3CCN(C)CC3)CC[C@]3(C)C(=CC[C@@H]4[C@@]5(C)Cc6c([nH]c7ccccc67)C(C)(C)[C@@H]5CC[C@]43C)[C@H]12
inactive: RPMI-8226 leukemia 67% | OVCAR-8 ovarian 90.2% | OVCAR-5 ovarian 94.4% | OVCAR-4 ovarian 83.2% | SK-OV-3 ovarian 86.9% | IGROV1 ovarian 93.6% | OVCAR-3 ovarian 82.6% | HS 578T breast 82.8% | NCI/ADR-RES ovarian 82.8%
active: SR leukemia 4.29%

O=C(NO)c1ccc(-n2nc(-c3ccccc3)c3ccccc32)cc1
active: OVCAR-3 ovarian 1%
inactive: SR leukemia 22.8% | RPMI-8226 leukemia 32.6% | OVCAR-8 ovarian 32.6% | OVCAR-5 ovarian 63.8% | OVCAR-4 ovarian 19.2% | SK-OV-3 ovarian 58.7% | IGROV1 ovarian 44.9% | HS 578T breast 55.5% | NCI/ADR-RES ovarian 22.7%

O=C(/C(=C\c1ccc([N+](=O)[O-])cc1)S(=O)Cc1ccc(F)cc1)c1ccc(F)cc1 (stereo not given)
active: SR leukemia 8.47% | RPMI-8226 leukemia -37.6% | IGROV1 ovarian -19.1%
inactive: OVCAR-8 ovarian 29.3% | OVCAR-5 ovarian 40.4% | OVCAR-4 ovarian 45% | SK-OV-3 ovarian 103% | OVCAR-3 ovarian 18.1% | HS 578T breast 40.9% | NCI/ADR-RES ovarian 20.7%

CCCCOc1ccc(/C(C)=N/Nc2cc(C)nc3ccc(Br)cc23)cc1
inactive: RPMI-8226 leukemia 57.9% | OVCAR-8 ovarian 88.4% | OVCAR-5 ovarian 113% | OVCAR-4 ovarian 101% | SK-OV-3 ovarian 89.4% | IGROV1 ovarian 85.7% | OVCAR-3 ovarian 101% | HS 578T breast 96.6% | NCI/ADR-RES ovarian 99.2%
active: SR leukemia -8.75%

COc1ccc(C(C)=O)c(OC)c1
inactive: SR leukemia 119% | RPMI-8226 leukemia 100% | OVCAR-8 ovarian 109% | OVCAR-5 ovarian 90.2% | OVCAR-4 ovarian 103% | SK-OV-3 ovarian 105% | IGROV1 ovarian 127% | OVCAR-3 ovarian 117% | HS 578T breast 113% | NCI/ADR-RES ovarian 108%

COc1ccc(CC(C)=C(c2ccc(OCCN3CCCCCC3)cc2)c2ccc(OCCN3CCCCCC3)cc2)cc1
active: SR leukemia -32.2% | RPMI-8226 leukemia -57.9% | OVCAR-8 ovarian -78.1% | OVCAR-5 ovarian -95.9% | OVCAR-4 ovarian -83.9% | SK-OV-3 ovarian -90.1% | IGROV1 ovarian -77.8% | OVCAR-3 ovarian -89.2% | HS 578T breast -61% | NCI/ADR-RES ovarian -90.3%

C=C(C)[C@@H]1CC[C@]2(C(=O)N3CCN(C)CC3)CC[C@]3(C)[C@H](CC[C@@H]4[C@@]5(C)C/C(=C/c6cccnc6)C(=O)C(C)(C)[C@@H]5CC[C@]43C)[C@@H]12
inactive: SR leukemia 19.9% | RPMI-8226 leukemia 21.2% | OVCAR-8 ovarian 56.2% | OVCAR-5 ovarian 100% | OVCAR-4 ovarian 49.2% | SK-OV-3 ovarian 83.8% | IGROV1 ovarian 96% | OVCAR-3 ovarian 57.5% | HS 578T breast 76.4% | NCI/ADR-RES ovarian 64.2%

COc1ccc(/C=N/NC(=O)c2cnn3c2NC(c2ccccc2)C3)cc1OC (stereo not given)
inactive: SR leukemia 32.3% | RPMI-8226 leukemia 83.2% | OVCAR-8 ovarian 75.3% | OVCAR-5 ovarian 92.1% | OVCAR-4 ovarian 107% | SK-OV-3 ovarian 78.9% | IGROV1 ovarian 59.6% | OVCAR-3 ovarian 18% | HS 578T breast 68% | NCI/ADR-RES ovarian 85.5%

O=c1ccc(-c2nc(N3CCOCC3)c3ccccc3n2)c[nH]1
inactive: SR leukemia 100% | RPMI-8226 leukemia 101% | OVCAR-8 ovarian 110% | OVCAR-5 ovarian 83.2% | OVCAR-4 ovarian 94.2% | SK-OV-3 ovarian 105% | IGROV1 ovarian 107% | OVCAR-3 ovarian 101% | HS 578T breast 62.5% | NCI/ADR-RES ovarian 96.9%

O=C(Cn1c[n+](CC(=O)c2ccc(-c3ccccc3)cc2)c2ccccc21)Nc1cccc2cccnc12
inactive: OVCAR-8 ovarian 20% | OVCAR-5 ovarian 62.8% | OVCAR-4 ovarian 10.3% | SK-OV-3 ovarian 50.5% | HS 578T breast 33.5% | NCI/ADR-RES ovarian 96.7%
active: SR leukemia -17.1% | RPMI-8226 leukemia -30.2% | IGROV1 ovarian -38.2% | OVCAR-3 ovarian -1.51%

COc1cc2nc(-c3ccc(Cl)cc3)cc(OCCCN3CCCC3)c2cc1OC
inactive: SR leukemia 14.5% | RPMI-8226 leukemia 20.2% | OVCAR-8 ovarian 56.2% | OVCAR-5 ovarian 52.6% | OVCAR-4 ovarian 58.2% | SK-OV-3 ovarian 75.5% | IGROV1 ovarian 34.5% | OVCAR-3 ovarian 74.4% | HS 578T breast 68.6% | NCI/ADR-RES ovarian 47.3%
